Our source for the composite z-score and z-score values is PubChem BioAssay.

The nature of test [1]: small molecules captured by biotinylated probe aFSTL3 – biochemical, small-molecule microarray, fluorescence 635/667, stem cell growth factor project, primary screen (AID 1064).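 Further: measures binding of the biotinylated anti-FSTL3 antibody to printed compounds.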 The following applies: higher = more signal.
The nature of test [2]: binders from COS7 lysate, DM2A8 probe, primary screen, torsin A project, cell lysate, small-molecule microarray, fluorescence 635/667 (AID 1065). The note with it: higher = more signal, COS7 lysate expressing mutant human TOR1A.
Test [3] can be described thus: small molecules captured by biotinylated probe aFGF2 – biochemical, small-molecule microarray, fluorescence 635/667, stem cell growth factor project, primary screen (AID 1067).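 Further: measures binding of biotinylated aFGF2 protein to printed compounds on slides; z-score merges feature fluorescence and signal-to-noise across triplicate slides.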 The note with it: higher = more signal.
Test [4] in a line: small molecules captured by biotinylated probe aFGF10 – biochemical, small-molecule microarray, fluorescence 635/667, stem cell growth factor project, primary screen (AID 1071).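 Further: score merges 667 nm spot intensity and signal to noise from triplicate slides.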 The note with it: higher = more signal.
Test [5] concerns the target Neurogenic locus notch homolog protein 2 (Homo sapiens) (UniProt Q04721). Kind of test: small molecules binding Notch2 protein – biochemical, small-molecule microarray, 635 nm fluorescence, stem cell growth factors, primary screen (AID 1073). The note with it: higher = more signal.
For test [6], the target named is Pro-neuregulin-1, membrane-bound isoform (Homo sapiens) (UniProt Q02297). Kind of test: small molecules binding neuregulin-1 protein – biochemical, small-molecule microarray, fluorescence 635/667, psychiatric disease protein project, primary screen (AID 1075).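 Further: score combines 667 nm spot fluorescence with signal to noise.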 The note with it: NRG1 binding, 635 nm fluorescence, higher = more signal.
Test [7] relates to Neuregulin-1 EGF-like domain. Kind of test: small molecules binding NRG1 EGF domain – biochemical, small-molecule microarray, 635 nm fluorescence, primary screen (AID 1081).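 Further: binding of the protein to compounds printed on small-molecule microarray slides.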 The following applies: higher = more signal.
Test [8] can be described thus: FRG1 expression reporter modulators in myotubes – cell-based, C2C12 myotubes, firefly/Renilla luciferase, luminescence, FRG1 inhibition for FSHD, primary screen (AID 1084). The following applies: FRG1 promoter luciferase, higher = more signal, called active from +8 up or from −8 down.
The nature of test [9]: small molecules captured by biotinylated probe aFST – biochemical, small-molecule microarray, fluorescence 635/667, stem cell growth factor project, primary screen (AID 1086).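 Further: score merges 667 nm fluorescence with signal-to-noise of each printed compound spot.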 The following applies: higher = more signal.
Test [10] is described as follows: binders of probe aHhip on microarray, primary screen, stem cell growth factor project, biochemical, small-molecule microarray, fluorescence 635/667 (AID 1087).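 Further: score merges spot fluorescence at 667nm with spot signal to noise ratio.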 The following applies: higher = more signal.
Test [11] deals with PRMT1 (protein arginine N-methyltransferase 1). Nature of the test: small molecules binding arginine methyltransferase PRMT1 – biochemical, small-molecule microarray, 635 nm fluorescence, primary screen (AID 1088).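 Further: binding of Prmt1 protein to compounds spotted on small-molecule microarray slides.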 The note with it: higher = more signal.
A short description of test [12]: growth effects on S. cerevisiae YJM789 – YJM789 clinical isolate, OD600, 24 h, basal, primary screen (AID 1089).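 Further: growth of clinical yeast isolate S. cerevisiae YJM 789 seeded 1000 cells per well; test concentration not given here.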 The following applies: higher = more signal, called active from +8 up or from −8 down.
The nature of test [13]: S. pombe growth modifiers, basal conditions – strain 972, OD600, 24 h, no modulator, primary screen (AID 1090).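 Further: basal condition with compound alone and no growth modifier present; test concentration not given here.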 The note with it: S. pombe 972 growth, higher = more signal, called active from +8 up or from −8 down.
Test [14] is described as follows: budding yeast growth modifiers under rapamycin – strain BY4716, OD600, 96 h, primary screen (AID 1091). Further: test concentration not given here. The note with it: S. cerevisiae BY4716 + rapamycin, higher = more signal, called active from +8 up or from −8 down.
Test [15] has as its target Torsin-1A-interacting protein 2 (Homo sapiens) (UniProt Q8NFQ8). Nature of the test: small molecules binding lysate-expressed LULL1 – cell lysate, human LULL1 lysate, 635/667 nm fluorescence, primary screen (AID 1092).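 Further: probe is lysate of COS7 cells overexpressing human LULL1; score merges per-feature 667 nm fluorescence with signal-to-noise.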 The following applies: small-molecule microarray, hLULL1 lysate binding, 635 nm fluorescence; higher = more signal.
Test [16] is described as follows: optical density change of DRC41 E. coli – strain DRC41, OD650, 24 h, E. coli filamentation project, primary screen (AID 1093).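 Further: MC1000 strain lacking acrAB efflux and sulA so SOS filamentation is blocked; test concentration not given here.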 The following applies: E. coli DRC41 growth, higher = more signal, called active from +8 up or from −8 down.
Test [17] in a line: probe aLefty2 binding to arrayed compounds – biochemical, biotinylated probe, 635/667 nm fluorescence, primary screen (AID 1094).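 Further: score merges spot fluorescence near 667 nm with spot signal-to-noise ratio.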 The following applies: small-molecule microarray, higher = more signal.
Test [18] has as its system Noggin (protein binding on small-molecule microarray). Kind of test: small molecules binding Noggin protein – biochemical, 635/667 nm fluorescence, primary screen (AID 1095).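 Further: score merges 667 nm feature fluorescence with signal to noise over triplicate slides.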 The following applies: 635 nm fluorescence, higher = more signal.
For test [19], the target named is Neurogenic locus notch homolog protein 3 (Homo sapiens) (UniProt Q9UM47). Nature of the test: small molecules binding NOTCH3 protein – biochemical, 635/667 nm fluorescence, primary screen (AID 1096). The following applies: small-molecule microarray, 635 nm fluorescence, higher = more signal.
Neurogenic locus notch homolog protein 3 (Homo sapiens), sequence (Q9UM47 whole entry, looked up): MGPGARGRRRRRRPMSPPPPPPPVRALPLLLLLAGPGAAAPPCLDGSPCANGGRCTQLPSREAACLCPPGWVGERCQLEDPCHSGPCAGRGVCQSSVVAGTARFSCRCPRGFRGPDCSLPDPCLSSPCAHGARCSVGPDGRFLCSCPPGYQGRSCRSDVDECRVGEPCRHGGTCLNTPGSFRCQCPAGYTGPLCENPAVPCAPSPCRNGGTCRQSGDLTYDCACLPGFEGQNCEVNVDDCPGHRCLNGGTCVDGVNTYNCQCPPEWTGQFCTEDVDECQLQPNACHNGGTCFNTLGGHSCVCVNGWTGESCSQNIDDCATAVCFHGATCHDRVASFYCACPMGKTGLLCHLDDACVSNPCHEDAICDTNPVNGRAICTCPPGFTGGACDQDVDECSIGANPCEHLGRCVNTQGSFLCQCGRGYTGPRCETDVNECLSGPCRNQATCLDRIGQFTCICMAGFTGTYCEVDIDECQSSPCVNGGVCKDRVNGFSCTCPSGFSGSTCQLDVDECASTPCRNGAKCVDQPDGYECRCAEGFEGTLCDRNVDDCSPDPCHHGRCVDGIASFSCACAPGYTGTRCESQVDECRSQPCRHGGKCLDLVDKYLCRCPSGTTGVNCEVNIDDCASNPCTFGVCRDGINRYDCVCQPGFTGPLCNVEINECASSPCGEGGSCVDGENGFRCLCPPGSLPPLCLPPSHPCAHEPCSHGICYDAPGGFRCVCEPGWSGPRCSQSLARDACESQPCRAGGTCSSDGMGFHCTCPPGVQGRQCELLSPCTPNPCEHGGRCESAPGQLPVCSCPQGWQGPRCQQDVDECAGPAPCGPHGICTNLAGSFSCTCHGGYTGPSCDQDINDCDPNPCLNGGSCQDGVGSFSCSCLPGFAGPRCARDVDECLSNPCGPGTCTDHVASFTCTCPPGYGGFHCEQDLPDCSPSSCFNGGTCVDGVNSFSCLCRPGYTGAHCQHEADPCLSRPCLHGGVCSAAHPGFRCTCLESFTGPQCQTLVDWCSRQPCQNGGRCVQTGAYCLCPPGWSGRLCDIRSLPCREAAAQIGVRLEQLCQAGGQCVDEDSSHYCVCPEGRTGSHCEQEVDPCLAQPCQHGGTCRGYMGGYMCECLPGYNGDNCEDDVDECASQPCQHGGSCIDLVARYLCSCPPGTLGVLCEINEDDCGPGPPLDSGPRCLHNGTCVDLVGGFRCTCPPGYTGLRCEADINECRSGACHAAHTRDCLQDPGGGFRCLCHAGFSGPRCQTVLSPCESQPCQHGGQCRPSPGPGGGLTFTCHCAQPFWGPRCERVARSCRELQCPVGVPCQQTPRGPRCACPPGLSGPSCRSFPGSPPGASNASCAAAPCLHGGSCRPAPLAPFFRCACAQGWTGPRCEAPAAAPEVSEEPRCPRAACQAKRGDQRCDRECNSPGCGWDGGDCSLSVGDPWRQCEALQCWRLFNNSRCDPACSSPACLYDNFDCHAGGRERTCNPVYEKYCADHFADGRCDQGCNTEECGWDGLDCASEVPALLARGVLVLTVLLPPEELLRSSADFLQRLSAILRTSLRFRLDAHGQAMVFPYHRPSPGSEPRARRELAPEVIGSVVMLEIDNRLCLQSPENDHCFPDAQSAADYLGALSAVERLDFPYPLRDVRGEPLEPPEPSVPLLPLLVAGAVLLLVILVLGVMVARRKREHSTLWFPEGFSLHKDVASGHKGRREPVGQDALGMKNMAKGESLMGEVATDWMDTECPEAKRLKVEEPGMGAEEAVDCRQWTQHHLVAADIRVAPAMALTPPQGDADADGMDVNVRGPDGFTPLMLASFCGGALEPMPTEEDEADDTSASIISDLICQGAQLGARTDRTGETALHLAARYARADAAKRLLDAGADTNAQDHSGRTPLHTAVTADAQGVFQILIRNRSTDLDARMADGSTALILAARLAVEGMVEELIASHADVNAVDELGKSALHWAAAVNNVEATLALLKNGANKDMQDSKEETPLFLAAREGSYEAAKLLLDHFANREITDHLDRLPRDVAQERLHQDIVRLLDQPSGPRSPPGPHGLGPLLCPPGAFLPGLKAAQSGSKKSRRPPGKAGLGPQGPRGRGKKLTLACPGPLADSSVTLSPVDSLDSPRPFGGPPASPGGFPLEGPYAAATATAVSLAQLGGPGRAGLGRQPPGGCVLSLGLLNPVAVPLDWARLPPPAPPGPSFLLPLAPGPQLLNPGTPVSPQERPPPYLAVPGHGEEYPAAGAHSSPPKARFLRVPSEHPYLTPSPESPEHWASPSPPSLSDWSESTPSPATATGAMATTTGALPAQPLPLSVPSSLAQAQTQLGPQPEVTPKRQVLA
Test [20] is described as follows: probe aEGFR binding to arrayed compounds – biochemical, biotinylated probe, 635/667 nm fluorescence, primary screen (AID 1097).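 Further: probe is a biotinylated anti-EGFR antibody binding compounds printed on slides; score combines fluorescence near 667 nm and signal to noise of each spot.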 The note with it: small-molecule microarray, higher = more signal.

The source made the active and inactive calls.

Neurogenic locus notch homolog protein 2 (Homo sapiens), sequence (Q04721 whole entry, looked up, canonical isoform): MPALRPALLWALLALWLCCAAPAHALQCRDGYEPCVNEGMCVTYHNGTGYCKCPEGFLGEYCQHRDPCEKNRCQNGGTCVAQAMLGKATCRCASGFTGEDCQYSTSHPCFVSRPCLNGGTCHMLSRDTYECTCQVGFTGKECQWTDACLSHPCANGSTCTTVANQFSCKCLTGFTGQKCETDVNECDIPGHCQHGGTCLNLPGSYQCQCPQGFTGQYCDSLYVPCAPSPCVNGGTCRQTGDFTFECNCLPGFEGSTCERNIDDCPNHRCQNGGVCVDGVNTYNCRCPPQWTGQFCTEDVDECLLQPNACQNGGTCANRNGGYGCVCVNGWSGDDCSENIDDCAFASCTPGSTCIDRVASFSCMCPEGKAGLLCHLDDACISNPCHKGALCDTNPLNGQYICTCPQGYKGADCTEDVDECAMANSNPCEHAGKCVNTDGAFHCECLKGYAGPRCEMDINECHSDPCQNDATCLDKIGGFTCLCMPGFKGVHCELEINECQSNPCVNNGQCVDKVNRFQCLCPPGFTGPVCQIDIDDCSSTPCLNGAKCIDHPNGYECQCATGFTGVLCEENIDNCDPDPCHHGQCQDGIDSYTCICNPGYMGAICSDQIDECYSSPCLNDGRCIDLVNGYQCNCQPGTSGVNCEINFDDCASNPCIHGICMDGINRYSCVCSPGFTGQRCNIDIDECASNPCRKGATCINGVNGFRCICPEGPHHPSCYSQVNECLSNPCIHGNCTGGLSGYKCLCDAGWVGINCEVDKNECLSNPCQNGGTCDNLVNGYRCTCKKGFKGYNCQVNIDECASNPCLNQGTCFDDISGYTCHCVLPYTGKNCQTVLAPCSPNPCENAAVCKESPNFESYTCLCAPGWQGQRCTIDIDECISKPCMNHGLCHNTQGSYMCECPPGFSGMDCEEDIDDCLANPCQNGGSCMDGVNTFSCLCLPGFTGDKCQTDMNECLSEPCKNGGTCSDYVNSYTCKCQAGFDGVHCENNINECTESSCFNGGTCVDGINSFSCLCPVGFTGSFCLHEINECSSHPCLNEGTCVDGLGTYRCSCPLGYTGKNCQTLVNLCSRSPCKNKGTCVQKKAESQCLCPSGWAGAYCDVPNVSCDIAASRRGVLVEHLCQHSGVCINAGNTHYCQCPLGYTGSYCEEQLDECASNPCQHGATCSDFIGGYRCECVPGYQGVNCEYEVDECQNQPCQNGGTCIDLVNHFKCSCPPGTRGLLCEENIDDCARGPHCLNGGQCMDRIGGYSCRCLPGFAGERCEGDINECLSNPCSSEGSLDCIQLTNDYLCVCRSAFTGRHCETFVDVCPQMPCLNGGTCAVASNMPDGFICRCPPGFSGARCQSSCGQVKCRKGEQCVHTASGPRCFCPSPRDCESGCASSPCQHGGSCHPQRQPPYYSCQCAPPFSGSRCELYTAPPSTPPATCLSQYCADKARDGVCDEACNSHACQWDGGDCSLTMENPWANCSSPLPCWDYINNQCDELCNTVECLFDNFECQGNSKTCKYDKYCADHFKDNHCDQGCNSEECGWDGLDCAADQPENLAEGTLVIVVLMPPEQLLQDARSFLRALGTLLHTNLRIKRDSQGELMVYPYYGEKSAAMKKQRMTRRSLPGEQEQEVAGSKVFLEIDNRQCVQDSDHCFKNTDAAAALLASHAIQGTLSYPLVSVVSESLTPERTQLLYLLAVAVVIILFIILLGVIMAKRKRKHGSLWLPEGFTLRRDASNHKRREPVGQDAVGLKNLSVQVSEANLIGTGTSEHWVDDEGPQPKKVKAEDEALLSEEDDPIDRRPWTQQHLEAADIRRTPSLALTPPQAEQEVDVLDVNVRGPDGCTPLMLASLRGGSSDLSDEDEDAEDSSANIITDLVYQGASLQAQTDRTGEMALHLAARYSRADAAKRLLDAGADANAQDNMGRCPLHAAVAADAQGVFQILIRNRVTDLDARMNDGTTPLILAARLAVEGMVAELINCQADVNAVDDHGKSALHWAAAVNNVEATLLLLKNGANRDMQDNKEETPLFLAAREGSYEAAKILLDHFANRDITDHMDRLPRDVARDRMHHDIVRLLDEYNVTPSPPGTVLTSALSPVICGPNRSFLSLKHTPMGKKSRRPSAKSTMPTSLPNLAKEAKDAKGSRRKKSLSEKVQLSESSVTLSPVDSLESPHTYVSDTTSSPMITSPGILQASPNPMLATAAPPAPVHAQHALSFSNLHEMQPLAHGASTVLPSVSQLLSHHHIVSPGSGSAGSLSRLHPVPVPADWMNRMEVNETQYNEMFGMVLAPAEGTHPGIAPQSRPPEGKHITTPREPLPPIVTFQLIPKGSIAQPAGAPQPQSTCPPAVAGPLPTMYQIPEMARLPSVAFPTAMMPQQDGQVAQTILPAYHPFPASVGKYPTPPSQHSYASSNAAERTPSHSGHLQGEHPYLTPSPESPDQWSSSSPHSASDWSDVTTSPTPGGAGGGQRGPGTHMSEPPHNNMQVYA

`CCOC(=O)[C@H](CC(C)C)NC(=O)CCC1CC(OC(=O)NCc2ccc3c(c2)OCO3)CC2(CCCC(COC(=O)NCC(c3ccccc3)c3ccccc3)O2)O1` (stereo not given in full): the composite z-score in [1] was -0.354; in [2] it was -0.168; in [3], -0.0692; in test [4], 0.229; in [5], 0.129; in test [6], 0.49. Further, the composite z-score in test [7] is 1.17; in test [9] it was 0.344; in test [10], -0.0994; in [11], 0.915; in test [15], 1.6; in test [17], -0.145. The composite z-score in [18] is 0.617; in [19], 0.79; in test [20], -0.0177. Besides, the z-score in test [8] was 2.69 (inactive); in test [12], 0.417 (inactive); in test [13], 0.707 (inactive); in test [14], 0.34 (inactive); in test [16], 0.344 (inactive).
Turning to `O=C1CCCC=C1C(O)CCCCBr` (stereo not given), the composite z-score in [1] is 0.383; in test [2] it was -0.0756; in test [3] it was -0.0695; in test [4] it was 0.0586; in test [5], 0.948; in test [6], 0.932. Further, the composite z-score in test [7] is 0.0079; in test [9], 0.227; in test [10], -0.0994; in [11] it was -0.25; in test [15], 1.7; in test [17] it was 0.263. Also, the composite z-score in [18] was 1.03; in [19], 0.474; in test [20] it was -0.0742. In addition, the z-score was 6.9 (inactive) in test [8]; -3.03 (inactive) in [12]; -20.8 (active) in test [13]; -1.04 (inactive) in [14]; 0.518 (inactive) in test [16].
As for `CO[C@@H]1COC(=O)CC=C[C@@H](C)[C@@H]2C=C[C@H](O)[C@@H](COC(=O)CC=C[C@H]1C)O2`, the composite z-score in test [1] is -0.304; in [2] it was 1.7; in test [3], -0.192; in test [4], -0.14; in test [5] it was -0.703; in test [6], -0.421. Further, the composite z-score in [7] is 0.824; in test [9], -0.245; in test [10], 0.0714; in test [11], 1.56; in test [15] it was -0.664; in test [17], -0.123. For the same molecule, the values for the composite z-score in test [18], in test [19] and in test [20] were 1.47, 0.276 and 0.0651, respectively. In addition, the z-score in test [8] is -0.715 (inactive); in [12], -0.48 (inactive); in [13], -0.636 (inactive); in test [14], -0.922 (inactive); in test [16] it was 0.713 (inactive).
Consider `CC(C)(C)N1C(=O)[C@H]2[C@H]3[C@H](O)C=CC(=O)[C@@H]3CC[C@H]2C1=O`, for which the composite z-score in test [1] was -0.623; in test [2] it was 0.0741; in [3], -0.132; in test [4], 0.412; in test [5], 0.437; in [6] it was -0.261. The composite z-score in [7] is 0.368; in test [9], 0.229; in test [10] it was 0.0251; in [11], -0.832; in test [15], -0.117; in [17] it was -0.0258. Besides, the composite z-score was found to be 0.891 in test [18], 0.604 in [19] and 0.0469 in [20]. Further, the z-score was -0.757 (inactive) in test [8]; 0.985 (inactive) in test [12]; 0.632 (inactive) in [13]; 1.12 (inactive) in test [14]; 0.208 (inactive) in [16].
As to `CCOC(=O)[C@H](CC(C)C)NC(=O)CCC1CC(OC(=O)NCCc2ccc(F)cc2)CC2(CCCC(COC(=O)NCCOc3ccccc3)O2)O1` (stereo not given in full), the composite z-score in [1] is -0.715; in test [2] it was -0.409; in [3], -0.0909; in [4], 0.704; in test [5] it was 1.25; in test [6], 0.996. The composite z-score was 1.24 in test [7]; 0.283 in test [9]; -0.374 in test [10]; 1.56 in test [11]; 2.21 in test [15]; -0.0965 in test [17]. Besides, the composite z-score is 0.676 in [18], 1.11 in test [19] and -0.0828 in [20]. Further, the z-score in test [8] is 1.99 (inactive); in test [12] it was 0.407 (inactive); in [13] it was 0.374 (inactive); in test [14], -0.445 (inactive); in test [16] it was -0.552 (inactive).
